The text below walks through data of PubChem BioAssay (NCI).

Structures are written as SMILES. This is part of a sample that, as a whole, favours compounds with a hit. Of some 83,000 tested, about 20% had one in any assay.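 Note: values are percent growth. 100 is the growth of untreated cells, values between 100 and 0 indicate rising inhibition; between -100 and 0 indicates cell death.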 Values without a mark were called inactive. Calls of active or inactive are those of the source. The calls were made as follows: active = growth percent below 10; inactive = the rest.

Some test systems named below: SK-MEL-2 melanoma; EKVX NSCLC; SN12C renal; UO-31 renal; TK-10 renal; ACHN renal; CAKI-1 renal; A498 renal; CCRF-CEM leukemia; MOLT-4 leukemia; SR leukemia; RPMI-8226 leukemia; OVCAR-8 ovarian; OVCAR-5 ovarian; OVCAR-4 ovarian; SK-OV-3 ovarian; IGROV1 ovarian; OVCAR-3 ovarian; HS 578T breast; NCI/ADR-RES ovarian.
Common to all, as to experiment: NCI-60 one-dose screen, 48 h (100 = growth as untreated, 0 = no growth, -100 = all killed)
Holding throughout (details): 10 µM unless noted

In the case of `COc1cccc(C2C3=C(COC3=O)N(CCO)c3cc4c(cc32)OCCO4)c1` (stereo not given), the growth in the experiment with SK-MEL-2 melanoma was 78.1%; in the experiment on EKVX NSCLC, 39.7%; with SN12C renal it was 31%; with UO-31 renal, 75%; with TK-10 renal, 66.9%; in the experiment with ACHN renal, 24.8%. Also, the growth with CAKI-1 renal is 41.6%; with A498 renal, -21.8% (active); with CCRF-CEM leukemia, 11.5%; in the experiment with MOLT-4 leukemia, 11.8%; in the experiment with SR leukemia, 9.73% (active); in the experiment on RPMI-8226 leukemia, 25.4%. For the same compound, the growth with OVCAR-8 ovarian is 27.7%; with OVCAR-5 ovarian, 29.8%; in the experiment with OVCAR-4 ovarian, 24.2%; in the experiment with SK-OV-3 ovarian, 22.6%; in the experiment on IGROV1 ovarian it was 13.8%; in the experiment with OVCAR-3 ovarian, -59.7% (active). The growth is -5.22% (active) with HS 578T breast and -35.1% (active) in the experiment with NCI/ADR-RES ovarian.

For the compound `COC(=O)c1sc(-c2ccc(C)cc2)cc1O`, the growth in the experiment with SK-MEL-2 melanoma is 99%; in the experiment with EKVX NSCLC, 101%; with SN12C renal, 101%; with UO-31 renal, 94.1%; with TK-10 renal it was 99.2%; in the experiment on ACHN renal, 112%. In addition, the growth was 94.3% in the experiment with CAKI-1 renal; 98.5% with A498 renal; 103% in the experiment with CCRF-CEM leukemia; 87.7% with MOLT-4 leukemia; 81.9% in the experiment on SR leukemia; 103% in the experiment on RPMI-8226 leukemia. Also, the growth with OVCAR-8 ovarian is 117%; with OVCAR-5 ovarian, 112%; with OVCAR-4 ovarian, 91.5%; in the experiment with SK-OV-3 ovarian it was 114%; with IGROV1 ovarian it was 100%; in the experiment with OVCAR-3 ovarian, 99.6%. Besides, the growth in the experiment with HS 578T breast was 101%; in the experiment on NCI/ADR-RES ovarian it was 99.8%.

On to `O=C1NC(=O)C(=Cc2cc(-c3ccc(Cl)cc3)n(-c3ccccc3)n2)C(=O)N1`, for which the growth was 106% with SK-MEL-2 melanoma; 91.6% with EKVX NSCLC; 92.5% in the experiment on SN12C renal; 86.6% with UO-31 renal; 88.3% with TK-10 renal; 95.2% in the experiment with ACHN renal. Besides, the growth with CAKI-1 renal is 92.8%; in the experiment with A498 renal it was 93.5%; in the experiment on CCRF-CEM leukemia it was 92.7%; with MOLT-4 leukemia, 92.4%; in the experiment with SR leukemia, 93.7%; in the experiment with RPMI-8226 leukemia it was 92.1%. For the same compound, the growth with OVCAR-8 ovarian was 101%; with OVCAR-5 ovarian, 91.5%; in the experiment with OVCAR-4 ovarian, 103%; with SK-OV-3 ovarian, 105%; in the experiment on IGROV1 ovarian it was 93.1%; in the experiment with OVCAR-3 ovarian, 111%. Moreover, the growth is 95.5% with HS 578T breast and 107% with NCI/ADR-RES ovarian.

Turning to `CCC(C)C(N)C(=O)NC(CC(C)C)C(=O)N1CCCC1C(=O)NC(Cc1c[nH]c2ccccc12)C(=O)NC(CCCCN)C(=O)NC(Cc1c[nH]c2ccccc12)C(=O)N1CCCC1C(=O)NC(Cc1c[nH]c2ccccc12)C(=O)NC(Cc1c[nH]c2ccccc12)C(=O)N1CCCC1C(=O)NC(Cc1c[nH]c2ccccc12)C(=O)NC(CCCNC(=N)N)C(=O)NC(CCCNC(=N)N)C(N)=O` (stereo not given), the growth is 108% in the experiment on SK-MEL-2 melanoma; 104% in the experiment with EKVX NSCLC; 101% in the experiment with SN12C renal; 68.1% in the experiment on UO-31 renal; 124% with TK-10 renal; 98% in the experiment with ACHN renal. Further, the growth is 90.4% in the experiment on CAKI-1 renal; 130% with A498 renal; -58.7% (active) in the experiment on CCRF-CEM leukemia; -28.2% (active) in the experiment with MOLT-4 leukemia; 10.9% in the experiment on SR leukemia; 75% with RPMI-8226 leukemia. Moreover, the growth in the experiment with OVCAR-8 ovarian was 75.5%; with OVCAR-5 ovarian it was 98.8%; in the experiment on OVCAR-4 ovarian it was 119%; in the experiment with SK-OV-3 ovarian it was 109%; in the experiment on IGROV1 ovarian, 58.4%; in the experiment on OVCAR-3 ovarian it was 101%. Further, the growth is 105% with HS 578T breast and 92.1% with NCI/ADR-RES ovarian.

Consider `C=C(C)[C@@H]1CC[C@]2(C(=O)NC(C)=O)CC[C@]3(C)[C@H](CC[C@@H]4[C@@]5(C)CCCNC(C)(C)[C@@H]5CC[C@]43C)[C@@H]12`, for which the growth in the experiment on SK-MEL-2 melanoma was -34.6% (active); in the experiment on EKVX NSCLC it was 68.8%; with SN12C renal it was 22.2%; in the experiment with UO-31 renal, 49.7%; in the experiment on TK-10 renal, 10.6%; in the experiment with ACHN renal, -30.1% (active). Further, the growth is 71.8% with CAKI-1 renal; 88.6% with A498 renal; 1.24% (active) with CCRF-CEM leukemia; -13.1% (active) with MOLT-4 leukemia; -24.5% (active) with SR leukemia; -30.3% (active) with RPMI-8226 leukemia. Moreover, the growth in the experiment on OVCAR-8 ovarian was 17.5%; in the experiment on OVCAR-5 ovarian, 67.9%; in the experiment on OVCAR-4 ovarian it was 33.9%; in the experiment with SK-OV-3 ovarian it was 68.6%; with IGROV1 ovarian, 20.4%; in the experiment with OVCAR-3 ovarian, -34.3% (active). The growth in the experiment on HS 578T breast was 52.3%; in the experiment with NCI/ADR-RES ovarian, 29.4%.

As to `O=C(/C=C/c1ccc(Cl)cc1)c1ccc(-n2cc(CN3CCN(c4cc5c(cc4F)c(=O)c(C(=O)O)cn5C4CC4)CC3)nn2)cc1`, the growth in the experiment on SK-MEL-2 melanoma is 99.1%; in the experiment on EKVX NSCLC, 96.6%; in the experiment on SN12C renal, 58.2%; with UO-31 renal it was 65.1%; with TK-10 renal, 92.4%; in the experiment with ACHN renal, 89.9%. The growth was 75.5% with CAKI-1 renal; 60.5% in the experiment with A498 renal; 74.6% in the experiment with CCRF-CEM leukemia; 81.7% in the experiment on MOLT-4 leukemia; 13.1% in the experiment on SR leukemia; 11.5% with RPMI-8226 leukemia. The growth is 83.6% in the experiment on OVCAR-8 ovarian; 100% in the experiment on OVCAR-5 ovarian; 94.4% in the experiment on OVCAR-4 ovarian; 84.6% with SK-OV-3 ovarian; 59% with IGROV1 ovarian; 90.5% in the experiment with OVCAR-3 ovarian. For the same compound, the growth in the experiment on HS 578T breast is 65.3%; in the experiment with NCI/ADR-RES ovarian it was 94.8%.

As to `NC(=O)[C@@H]1Cc2ccccc2CN1C(=O)c1ccc2c(c1)Cc1ccccc1-2`, the growth in the experiment on SK-MEL-2 melanoma was 92.8%; in the experiment on EKVX NSCLC, 83.1%; with SN12C renal, 92.4%; in the experiment on UO-31 renal, 61.3%; in the experiment with TK-10 renal, 93.4%; in the experiment on ACHN renal, 90.5%. The growth with CAKI-1 renal was 80.9%; with A498 renal, 89.2%; in the experiment on CCRF-CEM leukemia it was 81.9%; with MOLT-4 leukemia, 71.1%; in the experiment on SR leukemia, 92.6%; with RPMI-8226 leukemia, 60.1%. In addition, the growth is 75.1% with OVCAR-8 ovarian; 98.8% with OVCAR-5 ovarian; 84.9% with OVCAR-4 ovarian; 108% with SK-OV-3 ovarian; 90.2% in the experiment with IGROV1 ovarian; 85.7% in the experiment on OVCAR-3 ovarian. Further, the growth in the experiment with HS 578T breast was 93.8%; in the experiment on NCI/ADR-RES ovarian, 62.8%.

Regarding `O=C(Nc1cccc2c1C(=O)c1cccc(NC(=O)c3ccc(C(=O)Nc4cccc5c4C(=O)c4cccc(NC(=O)c6ccccc6)c4C5=O)cc3)c1C2=O)c1ccccc1`, the growth is 73.1% in the experiment with SK-MEL-2 melanoma; 86.5% in the experiment with EKVX NSCLC; 96.6% in the experiment on SN12C renal; 72.9% in the experiment on UO-31 renal; 121% with TK-10 renal; 99.9% with ACHN renal. The growth is 108% in the experiment with CAKI-1 renal; 117% with A498 renal; 115% with CCRF-CEM leukemia; 75.2% with MOLT-4 leukemia; 9.04% (active) in the experiment with SR leukemia; 105% with RPMI-8226 leukemia. The growth in the experiment on OVCAR-8 ovarian is 98.1%; in the experiment on OVCAR-5 ovarian, 91.1%; with OVCAR-4 ovarian it was 98.9%; with SK-OV-3 ovarian, 99.4%; with IGROV1 ovarian, 41.1%; with OVCAR-3 ovarian it was 106%. Moreover, the growth in the experiment on HS 578T breast is 99.5%; in the experiment with NCI/ADR-RES ovarian, 101%.
